Inconclusive results are not listed. Calls of active or inactive are those of the source. Unless noted, calls come from the whole dose curve; as a rule, active = well fitted curve in the direction sought with a large enough effect; inconclusive = small, poorly fitted or top-dose-only effect, or another doubt; inactive = no such curve, though single readings can be large; an effect the other way counts as inactive or inconclusive.

A short description of assay [1]: Primary qHTS for small molecule stabilizers of the endoplasmic reticulum resident proteome: Secreted ER Calcium Modulated Protein (SERCaMP) assay (AID 1508630). Put shortly: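 GLuc-SERCaMP-expressing SH-SY5Y cells, pretreated 16 h with compound, are challenged with thapsigargin to empty ER calcium stores; after 4 h, coelenterazine is added directly to the medium and luminescence is imaged.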
For orientation: Quantitative high-throughput screening tests each substance at several concentrations.

For assay [2], the target named is Papain (Carica papaya) (UniProt P00784). The assay is described as follows: Primary qHTS assay for inhibitors of the protease papain (AID 1645873).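 Note: papain turnover of Z-FR-AMC read as the AMC fluorescence gain over 10 min.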 Note: potency is the fitted concentration of half-maximal effect.
Sequence of Papain (Carica papaya) (P00784 whole entry, looked up): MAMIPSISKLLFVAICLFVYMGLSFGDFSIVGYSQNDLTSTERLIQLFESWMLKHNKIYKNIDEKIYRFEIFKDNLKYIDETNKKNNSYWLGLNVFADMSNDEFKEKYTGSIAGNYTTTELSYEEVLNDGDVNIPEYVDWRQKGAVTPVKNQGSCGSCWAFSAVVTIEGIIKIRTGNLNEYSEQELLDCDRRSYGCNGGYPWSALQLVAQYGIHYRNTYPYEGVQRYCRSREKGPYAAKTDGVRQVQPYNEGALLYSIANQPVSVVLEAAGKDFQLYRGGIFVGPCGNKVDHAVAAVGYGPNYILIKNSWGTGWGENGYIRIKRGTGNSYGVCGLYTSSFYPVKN
For assay [3], the target named is Cytochrome P450 2C9 (Homo sapiens) (UniProt P11712). Briefly: Cytochrome P450 family 2 subfamily C member 9 (CYP2C9) small molecule antagonists: luciferase biochemical (cell-free) qHTS assay (AID 1645842; active = well fitted curve in the direction sought with a large enough effect in the repeat runs; an effect the other way counts as inactive or inconclusive; note: nearly all actives have a fitted effect of over 55% in size; note: potency is the fitted concentration of half-maximal effect). An outline of the steps: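 Luminescence, after 20 min with luciferin detection reagent, reflected CYP2C9 turnover during a 1 h NADPH-driven reaction at 37C. Enzyme-substrate mix contained 0.4% bovine serum albumin and was preincubated with compound 10 min at room temperature.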
Sequence of Cytochrome P450 2C9 (Homo sapiens) (P11712 whole entry, looked up): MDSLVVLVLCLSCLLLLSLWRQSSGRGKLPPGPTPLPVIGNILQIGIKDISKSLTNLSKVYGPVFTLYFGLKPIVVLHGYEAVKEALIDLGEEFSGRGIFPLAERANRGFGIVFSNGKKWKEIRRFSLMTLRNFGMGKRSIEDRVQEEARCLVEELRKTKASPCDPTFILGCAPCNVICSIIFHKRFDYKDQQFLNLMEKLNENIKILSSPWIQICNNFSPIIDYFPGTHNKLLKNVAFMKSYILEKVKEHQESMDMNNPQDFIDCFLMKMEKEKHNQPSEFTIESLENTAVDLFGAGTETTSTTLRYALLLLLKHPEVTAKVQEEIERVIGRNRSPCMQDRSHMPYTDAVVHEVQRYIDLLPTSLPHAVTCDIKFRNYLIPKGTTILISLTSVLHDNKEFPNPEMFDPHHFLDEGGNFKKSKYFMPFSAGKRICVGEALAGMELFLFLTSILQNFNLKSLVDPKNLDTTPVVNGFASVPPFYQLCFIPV

Assay [4] has as its target Cytochrome P450 2D6 (Homo sapiens) (UniProt P10635). Briefly: Cytochrome P450 family 2 subfamily D member 6 (CYP2D6) small molecule antagonists: luciferase biochemical (cell-free) qHTS assay (AID 1645840; active = well fitted curve in the direction sought with a large enough effect in the repeat runs; an effect the other way counts as inactive or inconclusive; note: nearly all actives have a fitted effect of over 55% in size; note: potency is the fitted concentration of half-maximal effect). Put shortly: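 P450-Glo luminescent screen: recombinant CYP2D6 enzyme–proluciferin substrate mix preincubated with compound 10 min at room temperature, then NADPH regeneration added for 1 h at room temperature. Detection reagent added for 20 min; luciferin light read as relative luminescence units.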

Sequence of Cytochrome P450 2D6 (Homo sapiens) (P10635 whole entry, looked up): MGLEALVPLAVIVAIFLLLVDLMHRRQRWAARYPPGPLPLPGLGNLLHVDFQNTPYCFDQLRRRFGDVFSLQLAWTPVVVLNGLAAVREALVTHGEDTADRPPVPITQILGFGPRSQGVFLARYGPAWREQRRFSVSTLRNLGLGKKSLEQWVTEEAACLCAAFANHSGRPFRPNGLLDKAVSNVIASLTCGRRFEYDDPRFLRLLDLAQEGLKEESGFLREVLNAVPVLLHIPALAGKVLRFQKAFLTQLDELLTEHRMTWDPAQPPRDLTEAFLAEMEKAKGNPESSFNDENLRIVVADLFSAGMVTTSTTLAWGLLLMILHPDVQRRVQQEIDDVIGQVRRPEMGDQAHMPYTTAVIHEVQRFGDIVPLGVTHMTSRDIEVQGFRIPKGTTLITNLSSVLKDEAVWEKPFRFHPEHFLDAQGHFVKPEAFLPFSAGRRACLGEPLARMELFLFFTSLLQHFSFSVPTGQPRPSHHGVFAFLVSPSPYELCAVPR

For `COc1ccc2c(c1)CCC1C2CC[C@@]2(C)C1CC[C@@H]2NCCCCCCN1C(=O)CCC1=O` (stereo partly drawn), the Potency entry in assay [1] and in assay [2] was “inactive” in each case.
For the compound `O=P(O)(O)C(Cl)(Cl)P(=O)(O)O`, the Potency result in assay [1] and in assay [2] was “inactive” in each case.
For the compound `CN(C)c1ccc(/C=C2\C(=O)Nc3ccccc32)cc1`, the Potency result in assay [1] and in assay [2] was “inactive” each time.
`Cc1ccc(S(=O)(=O)/C=C/C#N)cc1`: the Potency result in assay [1] and in assay [2] was “inactive” each time.
In the case of `Brc1c(Br)c(Br)c2n[nH]nc2c1Br`, the Potency result in assay [1] and in assay [2] was “inactive” each time.
With `CCCCCCCCCCCCCCCCCC(=O)OC(CC(=O)O)C[N+](C)(C)C` (stereo not drawn), the Potency result in assay [1] and in assay [2] was “inactive” in each case.
For the compound `CCOC(=O)C1=C(C)NC(C)=C(C(=O)OCC)C1c1c(F)c(F)c(F)c(F)c1F`, the Potency result in assay [1] was “inactive”. Also, the Potency in assay [2] is 25.1 µM (active).
`Nc1nc(Nc2ccccc2)nc2c1ncn2[C@@H]1O[C@H](CO)[C@@H](O)[C@H]1O`: the Potency result in assay [1] and in assay [2] was “inactive” throughout.
`O=C(CS)Nc1ccccc1`: the Potency result in assay [1] was “inactive”. Moreover, the Potency in assay [3] was 4.9 µM (active).
As to `C#CC1(O)CC[C@H]2[C@@H]3CCC4=CCCC[C@@H]4[C@H]3CC[C@@]21C` (stereo partly drawn), the Potency entry in assay [1] was “inactive”. In assay [3], the Potency was 1.74 µM (active).
For the compound `O=C(O)CCCC[C@@H]1CCSS1`, the Potency result in assay [1] and in assay [2] was “inactive” in each case.
With `COc1cc2c(CCNC(C)=O)c[nH]c2cc1Cl`, the Potency result in assay [1] and in assay [2] was “inactive” each time.
As to `Cc1c(Nc2ncccc2C(=O)O)cccc1C(F)(F)F`, the Potency entry in assay [1], in assay [4] and in assay [3] was “inactive” each time.
With `Cn1ncc(S(=O)(=O)Cc2ccccc2)c(Br)c1=O`, the Potency result in assay [1] and in assay [2] was “inactive” each time.
In the case of `CCCCCCCCc1ccc(-c2ccc(C(=O)O)cc2)cc1`, the Potency entry in assay [1] and in assay [2] was “inactive” throughout.
Turning to `CC(C)Cc1ccc([C@H](C)C(=O)O)cc1`, the Potency entry in assay [1] and in assay [2] was “inactive” throughout.
Consider `Nc1ncnc2c1ncn2[C@@H]1O[C@H](COP(=O)(O)CP(=O)(O)OP(=O)(O)O)[C@@H](O)[C@H]1O`, for which the Potency entry in assay [1] and in assay [2] was “inactive” each time.
With `CCN(CC)c1ncnc2c1ncn2[C@@H]1O[C@H](COP(=O)(O)OP(=O)(O)C(Br)(Br)P(=O)(O)O)[C@@H](O)[C@H]1O`, the Potency entry in assay [1] and in assay [2] was “inactive” each time.
Regarding `CCCCC1C(=O)N(c2ccccc2)N(c2ccc(O)cc2)C1=O` (stereo not drawn), the Potency result in assay [1] was “inactive”. Also, the Potency in assay [3] was 8.71 µM (active).
For `NC(=O)C(=O)O`, the Potency result in assay [1] and in assay [2] was “inactive” each time.
Take `COC(=O)c1c(C)[nH]c(C)c1C(=O)c1ccccc1Cc1ccccc1`: the Potency result in assay [1] and in assay [2] was “inactive” in each case.
`Nc1nc(Cl)nc2c1ncn2[C@@H]1O[C@H](COP(=O)(O)OP(=O)(O)OP(=O)(O)O)[C@@H](O)[C@H]1O`: the Potency result in assay [1] and in assay [2] was “inactive” throughout.
In the case of `NCCCS(=O)(=O)O`, the Potency entry in assay [1] and in assay [2] was “inactive” each time.
`c1ccc(-c2ccccn2)nc1`: the Potency entry in assay [1] and in assay [2] was “inactive” throughout.
As to `C#C[C@]1(O)CC[C@H]2[C@@H]3CCC4=Cc5oncc5CC4(C)[C@H]3CCC21C` (stereo partly drawn), the Potency entry in assay [1] and in assay [2] was “inactive” in each case.
As for `CN(C)CCC(c1ccc(Cl)cc1)c1ccccn1` (stereo not drawn), the Potency entry in assay [1] and in assay [2] was “inactive” in each case.
For `COC(=O)c1nc(Cl)c(Cl)nc1N`, the Potency entry in assay [1], in assay [4] and in assay [3] was “inactive” each time.
For `S=c1[nH]c2ccccc2s1`, the Potency result in assay [1] was “inactive”. The values for the Potency in assay [4] and in assay [3] were 29.1 µM (active) and 15.9 µM (active), respectively.
In the case of `CN1CCc2ccccc2Cc2[nH]c3ccccc3c2CC1`, the Potency result in assay [1] and in assay [2] was “inactive” in each case.
In the case of `O=C(/C=C/c1ccccc1)NCCO`, the Potency result in assay [1] was “inactive”. For the same compound, in assay [3], the Potency was 5.49 µM (active).
In the case of `CO/N=C(\C(=O)N[C@@H]1C(=O)N2C(C(=O)O)=C(COC(C)=O)CS[C@H]12)c1csc(N)n1`, the Potency result in assay [1], in assay [4], in assay [3] and in assay [2] was “inactive” throughout.
`O=C(O)CC1CCCc2ccccc2C1O` (stereo not drawn): the Potency result in assay [1] and in assay [2] was “inactive” in each case.
Turning to `O=C(O)c1cc(=O)c2c(Cl)cc(Cl)cc2[nH]1`, the Potency entry in assay [1] and in assay [2] was “inactive” in each case.
Turning to `NO`, the Potency result in assay [1] and in assay [2] was “inactive” each time.
For the compound `CC(C)(C=O)Cc1cc(C(C)(C)C)c(O)c(C(C)(C)C)c1`, the Potency entry in assay [1] and in assay [2] was “inactive” throughout.
With `Nc1ncnc2c1ncn2[C@@H]1O[C@H](COP(=O)(O)OP(=O)(O)OP(=O)(O)OP(=O)(O)OC[C@@H]2O[C@H](n3cnc4c(N)ncnc43)[C@@H](O)[C@H]2O)[C@@H](O)[C@H]1O`, the Potency entry in assay [1] and in assay [2] was “inactive” each time.
Regarding `CSc1ccccc1N1CCN(CCCCCC(=O)NC2CCCc3ccccc32)CC1` (stereo not drawn), the Potency result in assay [1] and in assay [2] was “inactive” in each case.
As to `Nc1nc(Cl)nc2c1ncn2[C@@H]1O[C@H](CO)[C@@H](O)[C@H]1O`, the Potency result in assay [1] and in assay [2] was “inactive” in each case.
`COc1cc(C(O)CO)ccc1OS(=O)(=O)O` (stereo not drawn): the Potency result in assay [1] and in assay [2] was “inactive” in each case.
With `CN(C)c1nc(N)c(C(=O)N=C(N)N)nc1Cl`, the Potency entry in assay [1] and in assay [2] was “inactive” throughout.
`Cn1c(=O)c2[nH]c(-c3ccccc3)nc2n(C)c1=O`: the Potency result in assay [1] and in assay [2] was “inactive” each time.
As to `CC12C(=O)OC(=O)C1(C)C1CCC2O1` (stereo not drawn), the Potency entry in assay [1] and in assay [2] was “inactive” each time.
As for `C[N+]1(C)CCC(OC(=O)C(c2ccccc2)c2ccccc2)CC1`, the Potency entry in assay [1] and in assay [2] was “inactive” in each case.
Turning to `O=c1[nH]c2cc([N+](=O)[O-])c([N+](=O)[O-])cc2[nH]c1=O`, the Potency result in assay [1] and in assay [2] was “inactive” each time.

The values above are taken from PubChem BioAssay (NCATS).
